# RE007 growth inh: qHTS Assay for Inhibitors of the HIV-1 protein Vpr; S. pombe RE007 Vpr strain, BacTiter-Glo ATP luminescence, 24 h; Potency, µM (titrated, usually from 92.2 µM), without a hit: top-dose activity change, negative = less growth, actives largely listed as inhibitors; 360,000 tested, 0.21% active; AID 651644, 2012; active means well fitted falling curve with a large enough effect; inconclusive means small, poorly fitted or top-dose-only effect; inactive means no such curve, though single readings can be large or run the other way; further: on the % scale 0 is the no-effect control and ±100 the full control effect; nearly all actives have a fitted effect of over 50% in size
#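 Fission yeast RE007 carrying one integrated HIV-1 vpr copy, seeded at OD 0.01 in PMG+AL medium with 23 nL pinned compound. Grown 24 h at 30 degrees; viability read by BacTiter-Glo luminescence after 5 min.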
# Tb PYK inh: qHTS of Trypanosoma Brucei Inhibitors; AID 624173, 2012; TbPYK enzyme, Kinase-Glo Plus ATP luminescence, 45 min; 410,000 tested, 0.12% active; Potency, µM (top dose mostly 76.8 µM), inactives show at the highest dose activity, negative = inhibition, usual class: inhibitors; pyruvate kinase (Trypanosoma brucei), Q57TT1; further: on the % scale 0 is the no-effect control and ±100 the full control effect; nearly all actives have a fitted effect of over 50% in size
#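 Glycolytic pyruvate kinase of T. brucei was incubated with substrate, test compound and 130 uM ADP for 45 minutes at room temperature. Luminescent Kinase-Glo Plus signal was measured after 10 minutes.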
# AMA1-RON2 inh: qHTS for Inhibitors of AMA1-RON; Towards Development of Antimalarial Drug Lead: Primary Screen. 360,000 tested, 0.2% active. Potency, µM (titrated, usually from 58.2 µM), for inactives: at the highest dose activity change, negative = inhibition, usual class: inhibitors. AlphaScreen AMA1-biotinylated RON2 peptide binding. Plasmodium falciparum AMA1 (3D7) - RON2 peptide interaction;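 further: 0% = vehicle wells and -100% = peptide control; nearly all actives have a fitted effect of over 45% in size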
#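 AMA1 (3D7) with his tag at 25 nM final met compounds first, then biotinylated RON2 peptide at 25 nM; detection used donor plus acceptor beads, 10 µg/mL apiece, read by AlphaScreen after 30 min at room temperature.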
# LmPK inh: qHTS Assay for Inhibitors of Leishmania Mexicana Pyruvate Kinase (LmPK); Potency, µM (top dose mostly 57.5 µM), inactives show top-dose activity change, negative = inhibition, usual class: inhibitors; purified LmPK, Kinase-Glo ATP luminescence, 1 h; 290,000 tested, 0.37% active; further: on the % scale 0 is the no-effect control and ±100 the full control effect
# Target sequence (Q27686 whole entry, looked up): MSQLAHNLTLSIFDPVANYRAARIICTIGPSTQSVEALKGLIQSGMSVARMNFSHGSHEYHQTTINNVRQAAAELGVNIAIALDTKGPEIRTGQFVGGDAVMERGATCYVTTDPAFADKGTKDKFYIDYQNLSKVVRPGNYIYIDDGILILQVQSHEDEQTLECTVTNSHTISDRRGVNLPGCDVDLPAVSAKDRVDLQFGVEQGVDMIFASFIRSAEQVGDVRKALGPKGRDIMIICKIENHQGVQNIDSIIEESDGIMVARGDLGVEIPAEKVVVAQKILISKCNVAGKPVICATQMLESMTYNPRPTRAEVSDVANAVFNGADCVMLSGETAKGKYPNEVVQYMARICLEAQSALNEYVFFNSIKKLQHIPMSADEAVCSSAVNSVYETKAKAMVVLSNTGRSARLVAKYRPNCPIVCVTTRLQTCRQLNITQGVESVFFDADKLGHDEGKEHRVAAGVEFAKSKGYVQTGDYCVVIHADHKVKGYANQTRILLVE
#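 In 50 mM imidazole pH 7.2 with 7 mM MgCl2, LmPK (0.1 nM) turned over PEP (0.5 mM) and ADP (0.1 mM) for 1 h at room temperature. Luciferase read-out of ATP.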
# SARS PLpro yeast: qHTS of Yeast-based Assay for SARS-CoV PLP; 330,000 tested, 0.19% active; Potency, µM (doses to about 32.9 µM), without a hit: top-dose activity, positive = growth rescue, most hits filed as activators; AID 485353, 2010; S. cerevisiae expressing SARS-CoV PLpro, growth rescue; calls by dose curve; further: 0% is about no effect; nearly all actives have a fitted effect of over 55% in size
# * marks the source's active call; other numbers are inactive results; ? = inconclusive; . = no result given; [ ] = another dose, or the depositor's remark. Shown are actives, neighbours in structure and some others; about 0.81% of the full set was active somewhere. Unless noted, the call rests on the fitted dose curve; in most records, active means well fitted curve in the direction sought with a large enough effect; inconclusive means small, poorly fitted or top-dose-only effect, or another doubt; inactive means no such curve, though single readings can be large; an effect the other way counts as inactive or inconclusive. Potency means the concentration at half of the fitted maximal effect.
SMILES,RE007 growth inh,Tb PYK inh,AMA1-RON2 inh,LmPK inh,SARS PLpro yeast
CCn1nccc1C(=O)Nc1ccc(Cl)cn1,-5.7%,-12.7%,-2.2%,28.2µM*,6.5%
Cc1cc(/C=C(\C#N)C(=O)NCc2ccccc2)c(C)[nH]1,-0.2%,-4.1%,-6.6%,.,.
Cc1ccc(-n2c(-c3ccncc3)n[nH]c2=S)c(C)c1,1.2%,7.08µM*,31.9%,-11.5%,1.3%
O=C(Nc1ccc([N+](=O)[O-])cc1)C(=O)Nc1cccc(C(=O)O)c1,?,?,-6.9%,25.1µM*,-1.4%
CN1CCN(c2ccc([N+](=O)[O-])c3no[n+]([O-])c23)CC1,31.6µM*,-24.2%,-29.1%,-22.3%,-5.4%
CC(C)CN(C(=O)COC(=O)c1ccccc1SCC(=O)N1CCCC1)C1CCS(=O)(=O)C1 (configuration not stated),9.0%,4.3%,10µM*,.,.
CCCC(=O)N1CCC1(C)C(=O)Nc1ccc2c(c1)CCN2C(C)=O (configuration not stated),9.6%,0.3%,15.8%,.,.
Fc1ccc(CSc2nc3ccccc3[nH]2)cc1,?,-8.3%,-1.3%,22.4µM*,-17.7%
O=C(CSc1nnc(COc2ccc(Cl)cc2)o1)Nc1ccccc1,.,0.2%,.,.,.
COC(=O)c1c(NC(=O)CCCC(=O)O)sc(C)c1C,2.0%,-5.9%,0.5%,3.7%,-0.1%
O=c1cc(O)c(Cl)c[nH]1,.,0.0%,.,.,.
Cn1cc(CCC(=O)NCc2ccc(Cl)cc2)c2ccccc21,-4.2%,1.3%,-11.9%,-0.1%,-0.7%
Cc1c2cnn(-c3ccccc3)c(=O)c2c(C)n1CC(=O)NCc1ccccc1Br,.,2.0%,.,.,.
O=C(O)c1cc(/C=C/c2ccc(N3CCOCC3)cc2)nc2ccccc12,15.8µM*,-21.2%,6.5%,?,-8.8%
COc1ccc(C(=O)N/N=C/c2ccc(N3CCOCC3)o2)cc1OC,24.9%,31.6µM*,42.0%,?,6.6%
O=[N+]([O-])c1ccccc1Nc1ccccc1,-3.3%,0.4%,10µM*,4.6%,-0.3%
Cc1cc(-c2n[nH]c(=S)n2-c2ccccc2C)cs1,0.4%,?,22.3%[11.6 µM],10µM*,17.6%
Cc1ccc2cc3cc(C(=O)N4CCN(c5ccc(Cl)cc5)CC4)oc3nc2c1,.,5.1%,.,.,.
COc1ccccc1NC(=O)CSc1ccc(-c2ccccn2)nn1,3.3%,-3.9%,-19.7%,0.0%,-18.9%
Oc1ccc2ccccc2c1N=Nc1ccc(F)cc1,-13.7%,1.3%,1.41µM*,-6.1%,-0.6%
Cc1c(Cl)cccc1-n1c(-c2cccnc2)n[nH]c1=S,-8.9%,7.08µM*,35.1%,?,0.7%
COc1ccc(NC(=O)C=C(C)C)cc1Cl,-26.4%,-12.1%,-2.2%,15.8µM*,.
Cc1ccc2sc(N(CCCN(C)C)C(=O)c3ccc(Br)s3)nc2c1C,2.2%,-0.4%,25.1µM*,15.5%,-25.1%
COc1ccc(/C=N/Nc2nccnc2Cl)cc1,?,?,12.6%,7.08µM*,-9.6%
Cc1ccc(-n2[nH]c(C)c(C=Nc3ccc(Br)cn3)c2=O)cc1,-19.8%,-1.4%,0.0%,-18.9%,-0.4%
SMILES,RE007 growth inh,Tb PYK inh,AMA1-RON2 inh,LmPK inh,SARS PLpro yeast
CCc1ccccc1-n1c(-c2ccncc2)n[nH]c1=S,18.3%,25.1µM*,0.0%,12.6µM*,10.0%
O=P(O)(O)OC(Cn1cncn1)(Cn1cncn1)c1ccc(F)cc1F,.,3.0%,.,.,.
[O-][n+]1cccc(CO)c1,.,2.1%,.,.,.
C(=N\Nc1nc2ccccc2s1)/c1ccccn1,14.1µM*,-16.0%,12.4%,?,-6.7%
Oc1cc(O)cc(/C=C/c2ccc(O)c(O)c2)c1,-18.2%[18.4 µM],?,7.08µM*,.,.
COc1ccc(-c2nc3ccccc3s2)cc1O,?,-18.8%,11.6%,15.8µM*,-18.0%
CCc1ccc(CCC(=O)Nc2sc(C)c(C)c2C(=O)OC)o1,-22.4%,-3.1%,26.7µM*,-4.1%,-17.4%
COc1ccc(C(=O)Oc2c(CN3CCOCC3)cc(Cl)c3cccnc23)cc1,-24.2%,4.5%,-18.0%,0.7%,-2.1%
O=C(c1ccc2c(c1)OCO2)N(c1ccc(F)cc1)C1C=CS(=O)(=O)C1 (configuration not stated),13.9%,-0.7%,3.8%,3.5%,-0.5%
CC1(C)CC(=O)C2=C(C1)OC1=C(C(=O)CC(C)(C)C1)C2c1ccc(O)c([N+](=O)[O-])c1,16.4%,-1.2%,-0.8%,7.1%,-0.6%
Oc1c(N=Nc2ccc(F)cc2)ccc2ccccc12,-23.5%,?,1.78µM*,-8.1%,3.5%
O=C1CC[C@@]2(O)C3Cc4ccc(O)c5c4C2(CCN3CC2CC2)[C@H]1O5 (some centres not stated),.,-7.7%,.,.,.
COc1ccc(/C=C2\CCC(C3CCCC3)C2=O)cc1 (configuration not stated),0.4%,-3.1%,-2.7%,-2.8%,-0.3%
CCOC(=O)[C@]12Cc3cc(Cl)ccc3[C@H]1N(C1CCCCC1)C(=O)c1cc(OC)ccc12,63.1µM*,-0.8%,-7.9%,.,.
NNC(=O)c1nn(-c2ccccc2)cc1O,.,.,.,-12.8%,10µM*
CN(C)CC1CC/C(=C\c2ccc(O)cc2)C1=O (configuration not stated),11.2µM*,?,16.3%,.,.
CCC(=O)N1CCCC(C(=O)Nc2ccc3cn[nH]c3c2)CC1 (configuration not stated),2.9%,1.0%,-6.8%,.,.
CN(C(=O)CSc1nnc(-c2ccc([N+](=O)[O-])cc2)o1)C1CCCCC1,.,-7.7%,.,.,.
Brc1ccc(/C=N/Nc2ccccn2)cc1,-9.5%,-7.7%,-15.9%,6.0%,0.1%
Cc1ccc(S(=O)(=O)N2CCCC2CNC(=O)C(=O)NCc2ccc3c(c2)OCO3)cc1 (configuration not stated),10.4%,0.5%,-8.1%,.,.
CCN1CCN(c2ccc([N+](=O)[O-])cc2C=C2C(=O)NC(=O)NC2=O)CC1,0.9%,22.4µM*,-8.5%[2.32 µM],-5.6%,17.8%
Nc1ccn([C@@H]2O[C@H](CO)[C@@H](O)C2(F)F)c(=O)n1,.,0.0%[157 µM],.,.,.
CCCCCCC(=O)N(O)C1CC(=O)N(c2ccc(Cl)cc2)C1=O (configuration not stated),3.98µM*,-23.8%,-14.3%,-24.6%,-7.0%

# Screening results as filed in PubChem BioAssay.
